Reference: ChEMBL document CHEMBL2218924, “A broad activity screen in support of a chemogenomic map for kinase signalling research and drug discovery” (Biochem J, 2013)

Experiments:
[1] = molecular target: Serine/threonine-protein kinase MRCK beta (Homo sapiens) (UniProt Q9Y5S2); conditions: at 1 µM
[2] = molecular target: Serine/threonine-protein kinase MRCK beta (Homo sapiens) (UniProt Q9Y5S2); conditions: at 10 µM
[3] = molecular target: Ribosomal protein S6 kinase alpha-5 (Homo sapiens) (UniProt O75582); conditions: at 1 µM
[4] = molecular target: Ribosomal protein S6 kinase alpha-5 (Homo sapiens) (UniProt O75582); conditions: at 10 µM
[5] = molecular target: T1, Serine/threonine-protein kinase 4 (Homo sapiens) (UniProt Q13043); conditions: at 1 µM
T1 sequence (whole entry): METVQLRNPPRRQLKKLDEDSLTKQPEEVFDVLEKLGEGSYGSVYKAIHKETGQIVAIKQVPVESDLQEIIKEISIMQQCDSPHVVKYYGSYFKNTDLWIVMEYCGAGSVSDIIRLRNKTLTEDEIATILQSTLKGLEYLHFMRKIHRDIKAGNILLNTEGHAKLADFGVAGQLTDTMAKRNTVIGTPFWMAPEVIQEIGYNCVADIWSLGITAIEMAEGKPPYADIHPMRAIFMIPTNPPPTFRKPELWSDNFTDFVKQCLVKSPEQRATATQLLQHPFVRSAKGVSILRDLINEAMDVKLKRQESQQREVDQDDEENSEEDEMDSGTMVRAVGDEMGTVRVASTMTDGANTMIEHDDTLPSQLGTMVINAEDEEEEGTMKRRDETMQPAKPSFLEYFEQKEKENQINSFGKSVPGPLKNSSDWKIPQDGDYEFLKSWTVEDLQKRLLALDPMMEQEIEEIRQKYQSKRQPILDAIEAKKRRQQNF

[6] = molecular target: T1, Serine/threonine-protein kinase 4 (Homo sapiens); conditions: at 10 µM
[7] = molecular target: Serine/threonine-protein kinase 24 (Homo sapiens) (UniProt Q9Y6E0); conditions: at 1 µM
[8] = molecular target: Serine/threonine-protein kinase 24 (Homo sapiens) (UniProt Q9Y6E0); conditions: at 10 µM
[9] = molecular target: Ribosomal protein S6 kinase alpha-4 (Homo sapiens) (UniProt O75676); conditions: at 1 µM
[10] = molecular target: Ribosomal protein S6 kinase alpha-4 (Homo sapiens) (UniProt O75676); conditions: at 10 µM
[11] = molecular target: SRSF protein kinase 3 (Homo sapiens) (UniProt Q9UPE1); conditions: at 1 µM
[12] = molecular target: SRSF protein kinase 3 (Homo sapiens) (UniProt Q9UPE1); conditions: at 10 µM
[13] = molecular target: T2, Serine/threonine-protein kinase 3 (Homo sapiens) (UniProt Q13188); conditions: at 1 µM
T2 sequence (whole entry): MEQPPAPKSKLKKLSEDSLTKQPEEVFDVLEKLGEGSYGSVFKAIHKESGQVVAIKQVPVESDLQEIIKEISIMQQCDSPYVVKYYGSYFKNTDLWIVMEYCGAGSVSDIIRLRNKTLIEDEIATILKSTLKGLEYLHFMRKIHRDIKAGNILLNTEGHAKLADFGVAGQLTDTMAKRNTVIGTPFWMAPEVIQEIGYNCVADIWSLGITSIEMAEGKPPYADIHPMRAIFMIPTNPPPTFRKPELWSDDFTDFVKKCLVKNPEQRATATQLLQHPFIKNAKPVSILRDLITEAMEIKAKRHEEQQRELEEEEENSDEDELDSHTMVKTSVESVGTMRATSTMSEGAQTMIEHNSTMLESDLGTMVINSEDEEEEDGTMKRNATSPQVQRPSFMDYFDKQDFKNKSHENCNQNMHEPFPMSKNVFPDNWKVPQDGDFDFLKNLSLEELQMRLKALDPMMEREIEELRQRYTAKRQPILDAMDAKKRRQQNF

[14] = molecular target: T2, Serine/threonine-protein kinase 3 (Homo sapiens); conditions: at 10 µM
[15] = molecular target: T3, Tyrosine-protein kinase Mer (Homo sapiens) (UniProt Q12866); conditions: at 1 µM
T3 sequence (whole entry): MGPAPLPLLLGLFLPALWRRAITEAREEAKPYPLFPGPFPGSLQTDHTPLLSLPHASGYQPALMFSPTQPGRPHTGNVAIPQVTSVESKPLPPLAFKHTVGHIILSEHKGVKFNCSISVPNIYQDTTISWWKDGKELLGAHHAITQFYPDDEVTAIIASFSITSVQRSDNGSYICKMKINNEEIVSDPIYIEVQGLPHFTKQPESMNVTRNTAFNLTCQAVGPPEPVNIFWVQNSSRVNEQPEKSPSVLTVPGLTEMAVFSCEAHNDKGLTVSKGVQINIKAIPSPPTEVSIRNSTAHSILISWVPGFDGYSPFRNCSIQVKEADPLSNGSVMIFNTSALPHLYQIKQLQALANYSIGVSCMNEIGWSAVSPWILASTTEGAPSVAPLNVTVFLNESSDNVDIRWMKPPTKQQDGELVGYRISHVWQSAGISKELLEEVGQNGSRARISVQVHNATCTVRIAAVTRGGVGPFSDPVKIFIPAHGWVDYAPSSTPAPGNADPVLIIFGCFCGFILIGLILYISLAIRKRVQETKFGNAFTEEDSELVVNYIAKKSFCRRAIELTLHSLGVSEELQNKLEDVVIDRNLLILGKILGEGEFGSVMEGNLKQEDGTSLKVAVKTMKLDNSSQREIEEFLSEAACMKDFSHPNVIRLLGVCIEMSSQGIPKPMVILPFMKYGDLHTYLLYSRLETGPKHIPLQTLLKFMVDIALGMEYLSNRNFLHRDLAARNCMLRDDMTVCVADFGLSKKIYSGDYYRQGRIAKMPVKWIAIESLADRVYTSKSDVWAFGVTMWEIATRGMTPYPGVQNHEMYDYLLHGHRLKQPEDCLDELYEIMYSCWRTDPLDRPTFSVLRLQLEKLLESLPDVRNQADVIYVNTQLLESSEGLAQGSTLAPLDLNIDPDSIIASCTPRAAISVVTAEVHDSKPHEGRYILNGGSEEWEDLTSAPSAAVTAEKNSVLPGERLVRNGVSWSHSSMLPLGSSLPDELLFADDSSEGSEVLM

[16] = molecular target: T3, Tyrosine-protein kinase Mer (Homo sapiens); conditions: at 10 µM
[17] = molecular target: MAP kinase-interacting serine/threonine-protein kinase 2 (Homo sapiens) (UniProt Q9HBH9); conditions: at 1 µM
[18] = molecular target: MAP kinase-interacting serine/threonine-protein kinase 2 (Homo sapiens) (UniProt Q9HBH9); conditions: at 10 µM
[19] = molecular target: Hepatocyte growth factor receptor (Homo sapiens) (UniProt P08581); conditions: at 1 µM
[20] = molecular target: Hepatocyte growth factor receptor (Homo sapiens) (UniProt P08581); conditions: at 10 µM

Sequence of Hepatocyte growth factor receptor (Homo sapiens) (P08581 whole entry): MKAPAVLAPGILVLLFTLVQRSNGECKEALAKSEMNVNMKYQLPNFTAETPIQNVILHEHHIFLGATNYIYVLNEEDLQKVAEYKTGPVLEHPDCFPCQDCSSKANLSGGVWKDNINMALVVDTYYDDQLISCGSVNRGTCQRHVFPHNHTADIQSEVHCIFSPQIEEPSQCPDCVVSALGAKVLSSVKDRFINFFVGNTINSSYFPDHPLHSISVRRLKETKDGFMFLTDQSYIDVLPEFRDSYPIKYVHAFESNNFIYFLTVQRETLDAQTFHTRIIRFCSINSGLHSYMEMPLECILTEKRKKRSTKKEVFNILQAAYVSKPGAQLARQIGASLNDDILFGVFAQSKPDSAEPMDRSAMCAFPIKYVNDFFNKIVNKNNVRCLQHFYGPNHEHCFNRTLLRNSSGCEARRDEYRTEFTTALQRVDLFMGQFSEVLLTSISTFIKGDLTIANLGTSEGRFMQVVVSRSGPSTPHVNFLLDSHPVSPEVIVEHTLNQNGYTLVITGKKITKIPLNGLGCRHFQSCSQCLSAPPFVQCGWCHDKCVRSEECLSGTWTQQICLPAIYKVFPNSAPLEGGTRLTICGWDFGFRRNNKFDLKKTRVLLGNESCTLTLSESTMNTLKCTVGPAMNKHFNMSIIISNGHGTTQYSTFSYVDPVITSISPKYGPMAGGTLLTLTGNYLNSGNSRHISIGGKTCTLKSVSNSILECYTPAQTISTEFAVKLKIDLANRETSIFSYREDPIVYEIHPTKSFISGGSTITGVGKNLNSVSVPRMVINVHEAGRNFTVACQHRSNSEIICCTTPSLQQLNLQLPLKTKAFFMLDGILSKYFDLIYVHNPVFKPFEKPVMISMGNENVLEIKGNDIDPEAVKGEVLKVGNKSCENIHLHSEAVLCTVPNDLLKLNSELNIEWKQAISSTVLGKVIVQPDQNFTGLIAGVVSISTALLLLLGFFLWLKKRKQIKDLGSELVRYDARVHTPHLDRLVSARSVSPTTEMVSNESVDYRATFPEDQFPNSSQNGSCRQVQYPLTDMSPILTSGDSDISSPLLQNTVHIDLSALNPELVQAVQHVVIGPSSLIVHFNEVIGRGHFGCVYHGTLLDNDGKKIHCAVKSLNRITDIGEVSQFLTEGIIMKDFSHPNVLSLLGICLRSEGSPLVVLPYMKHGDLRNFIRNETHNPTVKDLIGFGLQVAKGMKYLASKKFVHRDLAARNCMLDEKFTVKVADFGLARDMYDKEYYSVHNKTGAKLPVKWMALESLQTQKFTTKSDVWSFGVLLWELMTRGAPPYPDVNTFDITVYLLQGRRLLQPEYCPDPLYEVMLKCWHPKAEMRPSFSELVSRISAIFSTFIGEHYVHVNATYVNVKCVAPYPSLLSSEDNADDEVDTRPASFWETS
Sequence of Serine/threonine-protein kinase 24 (Homo sapiens) (Q9Y6E0 whole entry, looked up): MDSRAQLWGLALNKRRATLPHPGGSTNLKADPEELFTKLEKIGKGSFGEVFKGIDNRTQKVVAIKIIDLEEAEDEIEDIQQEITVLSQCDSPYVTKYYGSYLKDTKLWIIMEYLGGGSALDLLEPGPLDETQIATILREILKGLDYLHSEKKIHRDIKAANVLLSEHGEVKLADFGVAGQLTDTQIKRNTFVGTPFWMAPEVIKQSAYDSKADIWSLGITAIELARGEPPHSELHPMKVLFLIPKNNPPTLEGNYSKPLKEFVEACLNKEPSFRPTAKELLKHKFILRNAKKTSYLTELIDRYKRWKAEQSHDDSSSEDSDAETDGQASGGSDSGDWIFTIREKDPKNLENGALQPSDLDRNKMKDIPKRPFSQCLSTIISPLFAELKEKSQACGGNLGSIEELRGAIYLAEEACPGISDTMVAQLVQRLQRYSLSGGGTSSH
Sequence of Ribosomal protein S6 kinase alpha-5 (Homo sapiens) (O75582 whole entry, looked up): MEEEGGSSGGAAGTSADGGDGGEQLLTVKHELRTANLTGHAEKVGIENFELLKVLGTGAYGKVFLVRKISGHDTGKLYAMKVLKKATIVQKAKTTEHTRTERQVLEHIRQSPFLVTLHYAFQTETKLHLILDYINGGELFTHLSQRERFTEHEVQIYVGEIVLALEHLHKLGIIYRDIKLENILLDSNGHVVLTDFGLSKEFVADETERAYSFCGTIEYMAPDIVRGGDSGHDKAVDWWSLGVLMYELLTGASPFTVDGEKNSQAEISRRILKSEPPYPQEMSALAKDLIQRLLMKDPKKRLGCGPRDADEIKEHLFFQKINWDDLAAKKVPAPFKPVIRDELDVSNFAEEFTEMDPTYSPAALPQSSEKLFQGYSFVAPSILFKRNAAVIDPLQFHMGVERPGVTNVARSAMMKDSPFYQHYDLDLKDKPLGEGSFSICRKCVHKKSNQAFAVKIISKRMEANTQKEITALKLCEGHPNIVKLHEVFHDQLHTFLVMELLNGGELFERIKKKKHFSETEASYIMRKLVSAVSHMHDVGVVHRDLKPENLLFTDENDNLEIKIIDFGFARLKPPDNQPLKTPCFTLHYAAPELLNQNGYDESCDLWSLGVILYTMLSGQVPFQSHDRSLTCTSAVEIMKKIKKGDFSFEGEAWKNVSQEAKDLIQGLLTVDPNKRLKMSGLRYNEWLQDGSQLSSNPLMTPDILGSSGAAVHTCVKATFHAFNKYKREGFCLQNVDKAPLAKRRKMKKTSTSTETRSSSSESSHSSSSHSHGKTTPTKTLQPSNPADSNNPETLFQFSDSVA
Sequence of MAP kinase-interacting serine/threonine-protein kinase 2 (Homo sapiens) (Q9HBH9 whole entry, looked up): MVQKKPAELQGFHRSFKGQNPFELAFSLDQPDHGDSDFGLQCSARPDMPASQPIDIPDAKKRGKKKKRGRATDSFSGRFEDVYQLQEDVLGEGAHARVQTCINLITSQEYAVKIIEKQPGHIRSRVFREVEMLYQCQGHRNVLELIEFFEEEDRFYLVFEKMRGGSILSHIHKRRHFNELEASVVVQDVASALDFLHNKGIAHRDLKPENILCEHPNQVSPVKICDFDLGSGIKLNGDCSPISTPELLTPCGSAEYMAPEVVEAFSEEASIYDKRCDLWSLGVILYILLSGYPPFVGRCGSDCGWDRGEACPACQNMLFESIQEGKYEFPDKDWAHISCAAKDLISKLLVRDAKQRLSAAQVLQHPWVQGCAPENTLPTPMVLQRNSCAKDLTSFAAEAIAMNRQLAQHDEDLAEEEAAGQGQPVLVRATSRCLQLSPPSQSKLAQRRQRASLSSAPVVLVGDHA
Sequence of Serine/threonine-protein kinase MRCK beta (Homo sapiens) (Q9Y5S2 whole entry): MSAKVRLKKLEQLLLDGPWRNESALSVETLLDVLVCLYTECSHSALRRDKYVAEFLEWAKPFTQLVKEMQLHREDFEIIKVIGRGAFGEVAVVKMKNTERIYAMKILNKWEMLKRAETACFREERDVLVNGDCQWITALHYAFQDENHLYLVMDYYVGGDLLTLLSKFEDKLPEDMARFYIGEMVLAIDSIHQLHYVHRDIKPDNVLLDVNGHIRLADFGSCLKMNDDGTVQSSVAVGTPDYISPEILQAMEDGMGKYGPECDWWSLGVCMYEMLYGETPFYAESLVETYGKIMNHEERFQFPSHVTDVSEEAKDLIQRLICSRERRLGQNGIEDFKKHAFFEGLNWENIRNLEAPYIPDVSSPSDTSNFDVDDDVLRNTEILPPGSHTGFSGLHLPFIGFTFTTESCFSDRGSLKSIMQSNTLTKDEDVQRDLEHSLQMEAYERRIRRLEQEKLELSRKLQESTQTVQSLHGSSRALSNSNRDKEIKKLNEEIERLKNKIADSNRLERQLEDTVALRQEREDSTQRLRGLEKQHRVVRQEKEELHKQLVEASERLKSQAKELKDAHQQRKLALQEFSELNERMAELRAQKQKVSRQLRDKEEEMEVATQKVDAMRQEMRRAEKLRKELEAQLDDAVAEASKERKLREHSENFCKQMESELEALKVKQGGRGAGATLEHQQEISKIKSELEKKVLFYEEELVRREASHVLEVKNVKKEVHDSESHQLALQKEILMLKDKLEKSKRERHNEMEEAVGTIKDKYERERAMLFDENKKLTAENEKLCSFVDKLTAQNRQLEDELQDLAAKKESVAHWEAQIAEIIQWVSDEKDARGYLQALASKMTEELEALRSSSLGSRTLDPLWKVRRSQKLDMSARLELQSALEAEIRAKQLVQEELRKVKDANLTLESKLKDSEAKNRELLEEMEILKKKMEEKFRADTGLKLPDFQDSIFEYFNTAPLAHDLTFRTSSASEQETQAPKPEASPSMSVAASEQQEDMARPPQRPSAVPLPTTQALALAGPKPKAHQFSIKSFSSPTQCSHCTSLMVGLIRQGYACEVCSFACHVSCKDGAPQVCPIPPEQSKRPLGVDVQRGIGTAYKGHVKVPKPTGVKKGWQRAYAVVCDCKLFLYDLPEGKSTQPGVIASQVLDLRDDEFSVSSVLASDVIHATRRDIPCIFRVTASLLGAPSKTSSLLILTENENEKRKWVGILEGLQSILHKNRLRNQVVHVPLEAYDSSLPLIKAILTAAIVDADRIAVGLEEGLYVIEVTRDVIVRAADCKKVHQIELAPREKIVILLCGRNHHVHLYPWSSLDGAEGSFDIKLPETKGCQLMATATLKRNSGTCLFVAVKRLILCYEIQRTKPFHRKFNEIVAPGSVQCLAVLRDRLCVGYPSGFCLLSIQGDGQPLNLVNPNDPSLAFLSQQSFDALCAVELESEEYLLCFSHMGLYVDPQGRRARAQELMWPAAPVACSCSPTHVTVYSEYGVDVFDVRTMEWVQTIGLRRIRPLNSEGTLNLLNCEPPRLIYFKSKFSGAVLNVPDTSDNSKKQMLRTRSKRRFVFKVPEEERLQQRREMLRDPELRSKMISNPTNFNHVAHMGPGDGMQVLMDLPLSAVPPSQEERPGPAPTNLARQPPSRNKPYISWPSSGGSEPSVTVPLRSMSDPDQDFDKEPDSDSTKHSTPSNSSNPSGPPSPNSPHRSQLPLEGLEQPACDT

SMILES	residual activity [1] [%]	residual activity [2] [%]	residual activity [3] [%]	residual activity [4] [%]	residual activity [5] [%]	residual activity [6] [%]	residual activity [7] [%]	residual activity [8] [%]	residual activity [9] [%]	residual activity [10] [%]	residual activity [11] [%]	residual activity [12] [%]	residual activity [13] [%]	residual activity [14] [%]	residual activity [15] [%]	residual activity [16] [%]	residual activity [17] [%]	residual activity [18] [%]	residual activity [19] [%]	residual activity [20] [%]
NC(=O)c1ccc(-c2nc(-c3ccc4c(c3)OCCO4)c(-c3ccccn3)[nH]2)cc1	95	92	120	124	90	118	91	82	–	–	–	–	–	–	–	–	–	–	–	–
O=C1Cc2c([nH]c3ccc(Br)cc23)-c2ccccc2N1	72	52	–	–	44	35	65	40	82	63	98	87	87	28	78	28	90	39	–	–
COc1cc2nccc(Oc3ccc(NC(=S)NC(=O)c4ccccc4C)cc3)c2cc1OC	84	67	137	102	81	86	65	68	87	93	–	–	97	77	14	4	91	93	28	4
Cn1sc(=O)n(Cc2ccccc2)c1=O	73	81	–	–	–	–	71	70	96	85	–	–	98	97	96	98	97	89	141	95
O=c1cc(N2CCOCC2)oc2c1ccc1ccccc12	95	78	125	103	91	97	70	82	–	105	–	70	–	–	105	83	100	93	–	133
Cn1c2ccccc2c2c3c(c4c5ccccc5n(CCC#N)c4c21)CNC3=O	74	64	3	2	1	2	47	57	2	5	–	–	2	2	–	–	10	10	107	106
O=c1cc(N2CCOCC2)oc2c(-c3ccccc3)cccc12	–	65	–	–	–	–	59	55	–	–	–	–	–	–	–	–	–	–	–	–
O=C1NC(=O)C(c2c[nH]c3ccccc23)=C1c1c[nH]c2ccccc12	–	–	73	19	41	7	21	2	49	6	–	35	64	9	–	33	–	–	–	43
COc1cc2nccc(Oc3ccc(NC(=O)Nc4cc(C)on4)c(Cl)c3)c2cc1OC	–	–	107	80	–	56	118	78	–	–	–	–	68	28	7	4	105	64	–	–
CCN1/C(=C/C(C)=O)Sc2ccc(OC)cc21	–	–	–	–	–	–	69	74	–	–	–	–	–	–	–	–	–	–	–	–
COc1ccc(COc2ccc(Cc3cnc(N)nc3N)cc2OC)cc1	–	–	131	109	–	77	61	65	–	–	111	82	–	–	–	–	108	100	109	129
O=C(Nc1ccc(Cl)cc1)c1ccccc1NCc1ccncc1	–	–	–	–	–	–	72	77	–	101	–	–	–	–	101	99	–	–	–	–
CSc1nc(-c2ccc(F)cc2)c(-c2ccnc(NC(C)c3ccccc3)c2)[nH]1 (configuration not stated)	–	89	–	–	–	–	99	78	100	84	–	86	101	74	–	79	–	95	125	82
COc1cc2c(cc1OC)-c1n[nH]c(Nc3cccc(F)c3)c1C2	–	100	–	–	83	73	61	49	–	–	114	66	98	76	–	–	73	30	–	–
O=C1NC(=O)C(c2cn(CCCn3ccnc3)c3ccccc23)=C1Nc1ccccc1	–	41	39	6	41	13	20	8	22	4	100	67	64	13	–	–	–	–	114	79
Nc1nc(Nc2ccc(S(N)(=O)=O)cc2)nn1C(=O)c1c(F)cccc1F	–	–	–	–	25	2	61	6	–	–	75	33	34	4	–	1	95	66	45	10
Nc1nccc(-c2c(-c3ccc(F)cc3)ncn2C2CCNCC2)n1	–	–	–	–	–	–	82	82	–	–	–	–	–	–	67	24	–	82	114	82
CCCCc1c(-c2ccc(O)cc2)[nH]c2nccnc12	–	–	–	–	61	42	68	38	90	85	–	–	86	45	73	71	86	76	–	–
